Results on 40 molecules are retold here after PubChem BioAssay (NCATS).

Molecules are shown by their SMILES. Values joined by “and” are separate entries in the source; they are usually repeats but may differ in a detail not shown here. Equal values may be shown once. Active and inactive are the calls of the source. Calls follow the shape of the full dose curve. Where only a bound is given, the exact number is not on record here.
Potency is read from the fitted curve at half-maximal effect.

Glucocorticoid receptor (Homo sapiens), sequence (P04150 whole entry, looked up): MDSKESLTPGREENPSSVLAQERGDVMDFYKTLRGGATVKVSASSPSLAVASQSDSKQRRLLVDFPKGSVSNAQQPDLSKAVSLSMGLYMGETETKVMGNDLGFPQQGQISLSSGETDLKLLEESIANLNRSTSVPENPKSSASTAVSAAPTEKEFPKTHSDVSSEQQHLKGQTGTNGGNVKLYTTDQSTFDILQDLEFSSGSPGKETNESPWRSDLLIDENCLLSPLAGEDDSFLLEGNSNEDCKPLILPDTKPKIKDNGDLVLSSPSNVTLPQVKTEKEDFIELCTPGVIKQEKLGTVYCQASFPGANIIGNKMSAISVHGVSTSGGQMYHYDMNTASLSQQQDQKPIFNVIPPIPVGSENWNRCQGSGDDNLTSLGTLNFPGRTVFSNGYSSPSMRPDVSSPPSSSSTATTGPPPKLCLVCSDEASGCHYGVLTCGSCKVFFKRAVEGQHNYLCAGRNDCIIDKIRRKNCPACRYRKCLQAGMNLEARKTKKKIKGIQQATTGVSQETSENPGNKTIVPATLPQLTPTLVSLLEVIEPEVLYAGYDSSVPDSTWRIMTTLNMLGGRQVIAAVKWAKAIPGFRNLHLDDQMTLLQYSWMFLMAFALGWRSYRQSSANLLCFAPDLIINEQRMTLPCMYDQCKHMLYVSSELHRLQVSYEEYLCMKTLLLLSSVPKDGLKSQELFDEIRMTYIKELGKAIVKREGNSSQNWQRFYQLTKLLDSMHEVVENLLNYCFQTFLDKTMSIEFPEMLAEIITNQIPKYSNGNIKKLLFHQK

The assay has as its target Glucocorticoid receptor (Homo sapiens) (UniProt P04150). The assay can be described thus: GR-EFC Redistribution (AID 451). The conditions noted are these: CHO-K1 GR-EFC translocation, beta-gal luminescence, 2 h. The source says:
NIH Molecular Libraries Screening Centers Network [MLSCN]
NIH Chemical Genomics Center [NCGC]
The glucocorticoid receptor (GR) is a cytoplasmic receptor that belongs to the nuclear receptor family of ligand-dependent transcription factors. Upon glucocorticoid binding to its receptor, the glucocorticoid-GR complex translocates into the nucleus, where it binds as a dimer to specific DNA sequences (glucocorticoid response elements), enhancing or suppressing transcription of a wide variety of glucocorticoid-responsive genes. In addition to their important roles in normal physiology and metabolism, glucocorticoids are administered exogenously as treatments for a wide variety of allergic, autoimmune, and neoplastic conditions. Identification of compounds that modulate aspects of GR signalling would be useful in dissecting glucocorticoid response pathways as well as developing GR modulators with more targeted clinical effects.
Traditionally, GR modulators have been identified using receptor binding or direct transactivation assays. However, assays for glucocorticoid-dependent nuclear translocation can also be used to screen for compounds affecting GR signaling.
Immunocytochemical staining has been used to assay for GR translocation, but is not suitable for high throughout screening due to the multiple reagent addition and wash steps required. Recently, a novel cell-based GR assay in Enzyme Fragment Complementation (EFC) format was developed by DiscoveRx (Fremont, CA). The assay uses EFC of b-galactosidase (b-gal) as an indicator of GR-translocation in engineered CHO-K1 biosensor cells. The enzyme acceptor (EA) fragment of b-gal resides in the nucleus , as designed through the use of a proprietary set of sequence additions and modifications. The small peptide enzyme donor (ED) fragment of b-gal is fused directly to the C-terminus of GR, and is localized in the cytoplasm is the absence of receptor signaling. Upon binding to a GR ligand, the complex translocates to the nucleus, where intact enzyme activity is restored by complementation and b-gal activity is detected. We optimized this GR-EFC assay in homogenous 1536-well plate assay format for high throughput screening.
NCGC Assay Protocol Summary:
CHO-K1 cells stably expressing NLS-enzyme acceptor fragment (EA) of b-gal and GR-enzyme donor (ED) fragment of b-gal were maintained in F12 medium (Invitrogen, Carlsbad, CA) at 37 Celsius degrees under a humidified atmosphere containing 5% CO2 and 95% air. The medium contained 10% FBS, 2 mM L-glutamine, 50 U/ml penicillin 50 ug/ml streptomycin, and 250 ug/ml hygromycin and 500 ug/ml G418 (Invitrogen).
GR-translocation was measured beta-gal enzyme activity using the PathHunter Detection Kit containing cell membrane permeablizing reagent and beta-gal substrate (DiscoveRx, Fremont, CA). All compounds were screened as titrations from 0.6 nM to 46 uM final concentration. The assay was performed in 1536-well format as follows:
5 uL cell suspension (1,000 cells)/well
Incubation at 37 Celsius degrees for two hours
1.25 uL 1X detection buffer from the kit supplied by DiscoveRx
Incubation at room temperature for one hour
Read plate in luminescence mode in ViewLux plate reader (PerkinElmer)
Keywords: NIH Roadmap, MLSCN, MLI, MLSMR, GR-EFC, GREFC, qHTS, NCGC
Consider `CC(=O)O[C@]1(C(C)=O)CC[C@@H]2[C@@H]3C=C(C)C4=CC(=O)CC[C@@]4(C)[C@H]3CC[C@]21C`, for which the Potency is 0.0557 µM (active).

In the case of `Cc1ccc2c(c1)c1c3n2CCN[C@H]3CCC1`, the Potency is > 20.6 µM (inactive) and > 46 µM (inactive).

For `CO[C@H]1[C@H](O[C@H]2O[C@@H](C)[C@@H](O[C@@H]3C[C@](C)(O)[C@H](O)[C@H](C)O3)[C@@H](N(C)C)[C@@H]2O)[C@@H](CC=O)C[C@@H](C)[C@@H](O[C@H]2CC[C@H](N(C)C)[C@H](C)O2)/C=C\C=C/C[C@@H](C)OC(=O)C[C@H]1O`, the Potency is > 20.6 µM (inactive).

`CCCC(=O)Nc1ccc(OC[C@@H](O)CNC(C)C)c(C(C)=O)c1`: the Potency was > 20.6 µM (inactive).

With `Cc1cc2ccc(=O)oc2cc1OC[C@@H](O)C(C)(C)O`, the Potency was > 46 µM (inactive).

Consider `CN(C)CCn1nnnc1SCC1=C(C(=O)O)N2C(=O)[C@@H](NC(=O)Cc3csc(N)n3)[C@@H]2SC1`, for which the Potency is > 20.6 µM (inactive).

Consider `CCC(C)(C)C(=O)O[C@@H]1C[C@H](C)C=C2C=C[C@H](C)[C@@H](CC[C@H]3C[C@@H](O)CC(=O)O3)[C@H]21`, for which the Potency was > 20.6 µM (inactive).

On to `CN(C)CCCO[C@H]1[C@@H]2OC(C)(C)O[C@@H]2O[C@@H]1[C@H](O)CO`, for which the Potency was > 20.6 µM (inactive).

Consider `Cc1ncc([N+](=O)[O-])n1C[C@H](O)CCl`, for which the Potency is > 20.6 µM (inactive).

As to `C[C@H]1CC[C@@H]2[C@@H](C)[C@H]3[C@H](C[C@H]4[C@@H]5CC=C6C[C@@H](O[C@]7(O[C@H]8O[C@@H](C)[C@@H](O)[C@@H](O)[C@@H]8O)C[C@@H](O[C@@H]8O[C@H](CO)[C@@H](O)[C@H](O)[C@@H]8O)[C@@H](O)[C@H](CO)O7)CC[C@]6(C)[C@H]5CC[C@@]34C)N2C1`, the Potency is > 20.6 µM (inactive).

Regarding `c1ccc2c3c([nH]c2c1)[C@@H]1[C@H]2CC[C@H]([C@H]4CCCN[C@H]42)N1CC3`, the Potency was > 20.6 µM (inactive).

Take `O[C@H](c1cc(C(F)(F)F)nc2c(C(F)(F)F)cccc12)[C@H]1CCCCN1`: the Potency is > 20.6 µM (inactive).

Consider `CCN(CC)[C@@H](C)CN1c2ccccc2Sc2ccccc21`, for which the Potency was > 20.6 µM (inactive).

For the molecule `C[C@@H]1C[C@H](OC(=O)[C@@H](O)c2ccccc2)CC(C)(C)N1C`, the Potency is > 20.6 µM (inactive).

For `CNCCC=C1c2ccccc2C=Cc2ccccc21`, the Potency is > 20.6 µM (inactive).

`NCC[C@H](O)C(=O)N[C@H]1C[C@@H](N)[C@@H](O[C@H]2O[C@@H](CN)[C@@H](O)[C@@H](O)[C@@H]2O)[C@@H](O)[C@@H]1O[C@H]1O[C@@H](CO)[C@@H](O)[C@@H](N)[C@@H]1O`: the Potency is > 20.6 µM (inactive).

Turning to `CCC[C@H]1C[C@H](C(=O)N[C@H]([C@@H]2O[C@H](SC)[C@@H](O)[C@H](O)[C@@H]2O)[C@H](C)O)N(C)C1`, the Potency was > 20.6 µM (inactive).

With `CN(C)CCOC(=O)[C@@H](c1ccccc1)C1(O)CCCC1`, the Potency was > 20.6 µM (inactive).

Regarding `C=C(C)[C@H]1CC[C@]2(C(=O)O)CC[C@]3(C)[C@@H](CC[C@H]4[C@@]5(C)CC[C@@H](O)C(C)(C)[C@@H]5CC[C@@]43C)[C@H]12`, the Potency is > 20.6 µM (inactive).

Consider `COc1ccc(OC)c([C@H](O)CNC(=O)CN)c1`, for which the Potency was > 20.6 µM (inactive).

For the molecule `CC(=O)O[C@H]1C[C@@]2(C)[C@H](C[C@@H](O)[C@H]3[C@@]4(C)CC[C@@H](O)[C@@H](C)[C@H]4CC[C@@]32C)C1=C(CCC=C(C)C)C(=O)O`, the Potency was > 20.6 µM (inactive).

As to `O=c1cc(-c2ccc(O)cc2)oc2c([C@H]3O[C@@H](CO)[C@@H](O)[C@@H](O)[C@@H]3O)c(O)cc(O)c12`, the Potency was > 20.6 µM (inactive).

Turning to `NCc1ccccc1CC(=O)N[C@@H]1C(=O)N2C(C(=O)O)=C(CSc3nnnn3CC(=O)O)CS[C@@H]12`, the Potency was > 20.6 µM (inactive).

`C[N+]1(C)C[C@@H](O)C[C@@H]1C(=O)[O-]`: the Potency was > 20.6 µM (inactive).

Take `C[C@H](N)CCCC(C)(C)O`: the Potency was > 20.6 µM (inactive).

Turning to `O=C(O)c1cc2ccccc2c(Cc2cc3ccccc3c(C(=O)O)c2O)c1O` (tested in a mixture with another compound), the Potency was > 20.6 µM (inactive).

In the case of `CN(C)c1ccc(-c2nccc(NCc3ccccc3)n2)cc1`, the Potency is > 46 µM (inactive).

Consider `C=C1CC[C@H](O)C/C1=C/C=C1\CCC[C@]2(C)[C@H]1CC[C@H]2[C@@H](C)/C=C\[C@@H](C)C(C)C`, for which the Potency was > 20.6 µM (inactive).

Take `CCN[C@@H]1CN(CCCOC)S(=O)(=O)c2sc(S(N)(=O)=O)cc21`: the Potency was > 20.6 µM (inactive).

`C[C@@]12CC[C@H]3[C@@H](CCC4=CC(=O)CC[C@]43C)[C@H]1CC[C@H]2C(=O)CO`: the Potency was > 20.6 µM (inactive).

Take `O[C@@](CCN1CCCCC1)(c1ccccc1)[C@@H]1C[C@H]2C=C[C@@H]1C2`: the Potency was > 20.6 µM (inactive).

Turning to `C[C@@]12CC[C@@H]3c4ccc(O)cc4CC[C@H]3[C@H]1C[C@@H](O)[C@H]2O`, the Potency is > 20.6 µM (inactive).

For `C=Cc1c(C)c2cc3nc(cc4[nH]c(cc5nc(cc1[nH]2)C(C)=C5CCC(=O)O)c(CCC(=O)OC)c4C)[C@@]1(C)C3=CC=C(C(=O)OC)[C@H]1C(=O)OC` (tested in a mixture with another compound), the Potency is > 20.6 µM (inactive).

`C#C[C@]1(O)CC[C@@H]2[C@H]3CCC4=Cc5oncc5C[C@]4(C)[C@@H]3CC[C@@]21C`: the Potency is > 20.6 µM (inactive).

As for `Cc1cccc(C)c1NC(=O)[C@H](C)N`, the Potency was > 20.6 µM (inactive).

With `CC(C)(C)NC(=O)[C@@H]1C[C@H]2CCCC[C@@H]2CN1C[C@H](O)[C@H](Cc1ccccc1)NC(=O)[C@@H](CC(N)=O)NC(=O)c1ccc2ccccc2n1`, the Potency was > 20.6 µM (inactive).

Turning to `O=C(O)[C@@H]1CCCNC1`, the Potency was > 20.6 µM (inactive).

For the molecule `O=C(O)CCCC[C@H]1SC[C@H]2NC(=O)N[C@@H]21`, the Potency was > 20.6 µM (inactive).

With `Cc1ccccc1OC[C@H](O)CO`, the Potency is > 20.6 µM (inactive).

Regarding `C[C@H](NCCC(c1ccccc1)c1ccccc1)c1ccccc1`, the Potency was > 20.6 µM (inactive).
